# Test results taken from PubChem BioAssay AID720706 (Broad Institute, 2013).
# Where “and” joins values, the source holds several entries; their conditions need not be identical. Equal entries are not always repeated. The whole screen tested about 350,000 compounds, of which about 5,500 (1.6%) were called active. The sample holds actives, similar compounds and a random draw of the others, so the mix is not that of the screen.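 How the source made its calls: active means significant combined selectivity score with lowered wild-type GFP, culture density cut under 30%, mutant RFP and density less affected; inactive means any of these conditions unmet.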
# Test: reduced GFP signal of wild-type E. coli, primary screen, bacterial rRNA inhibitor project, GFP/RFP fluorescence, OD600, single point (AID 720706)
# Settings: E. coli WT GFP vs humanized-ribosome RFP mutants, 24 h; GFP signal change (wild-type ribosome): stronger effect = lower value, DMSO median 0, no signal -100; OD600 change: measured here: OD600 growth, DMSO median 0, no signal -100; RFP signal change: measured here: RFP humanized mutant strains, DMSO median 0, no signal -100, concentration not given here
SMILES,GFP signal change (wild-type ribosome),OD600 change,RFP signal change
CCOC(=O)CSC1=C(C#N)C(c2ccco2)C(C(=O)OCc2ccccc2)=C(C)N1 (stereo not drawn),-26.5% (active),-14.3%,-3.21%
CCNC(=S)N1CCN(CCN=CC2=C(O)CC(C)(C)CC2=O)CC1,9.96% (inactive),0.25%,-7.06%
O=C(NNC(=O)c1ccc2ccccc2c1)c1ccc(Cl)cc1,2.13% (inactive),11.3%,-2.59%
COc1ccc2c3c(n(C)c2c1)[C@@H](CO)N(C(=O)c1cccnc1)CC31CCN(C(=O)c2cccnc2)CC1,2.76% (inactive),15.2%,-2.73%
O=C(N[C@@H](Cc1ccccc1)C(=O)OCc1ccccc1)c1nc[nH]c1C(=O)NC1CCNCC1,-20.9% (active),-8.38%,-3.23%
NC(=O)c1ccccc1N(Cc1ccccc1)S(=O)(=O)c1ccccc1,-4.05% (inactive),-16.6%,-0.699%
O=C(C[C@@H]1CC[C@H]2[C@@H](COC[C@@H](O)CN2C(=O)c2ccc3c(c2)OCO3)O1)NC1Cc2ccccc2C1,1.47% (inactive),-6.88%,-0.618%
C[C@@H]1CN([C@H](C)CO)C(=O)c2cc(NC(=O)C3CCCCC3)ccc2O[C@@H](C)CCCCO[C@H]1CN(C)S(C)(=O)=O,-1.08% (inactive),0.309%,-2.76%
Cn1c(SCC(=O)c2cccs2)nnc1-c1ccco1,1.2% (inactive),2.27%,0.555%
CSCC[C@H](NC(=O)N1CCn2c1nc1ccccc12)C(=O)NCc1ccc2c(c1)OCO2,-1.83% (inactive),-3.03%,3.82%
O=[N+]([O-])c1ccc(N2CCN(c3ccc(O)cc3)CC2)c(Cl)c1,-7.92% (inactive),0.78%,1.58%
C[C@@H]1CN([C@@H](C)CO)C(=O)c2cc(NC(=O)CCCN(C)C)ccc2O[C@@H](C)CCCCO[C@H]1CN(C)C(=O)Nc1cccc2ccccc12,-3.48% (inactive),-7.41%,4.52%
CC(NC(=O)c1ccco1)c1ccc2c(c1)OCO2 (stereo not drawn),-0.41% (inactive),4.91%,-2.06%
C[C@H](CO)N1C[C@H](C)[C@H](CN(C)Cc2ccncc2)Oc2ccc(NC(=O)Nc3ccc(F)cc3)cc2C1=O,0.717% (inactive),-2.2%,-2.45%
Cn1c(SCC(=O)N2CCCCC2)nc2c(c1=O)SCC2,5.14% (inactive),-0.579%,-0.99%
CCCCCn1nnnc1C1c2ccccc2C(=O)N1Cc1ccco1 (stereo not drawn),-4.73% (inactive),-2.58%,-0.015%
Cc1ccccc1-c1ccc2c(c1)O[C@@H](CN(C)C(=O)Nc1ccc(F)cc1)[C@H](C)CN([C@@H](C)CO)S2(=O)=O,-3.25% (inactive),-11.6%,-1.01%
CCOC(=O)N1CCN(C(=O)c2cc3c(-c4ccc(Cl)cc4)nn(C)c3s2)CC1,-22.9% (active),-10.6%,-5.96%
C[C@@H](O)C#Cc1ccc([C@H]2[C@H]3CN(C(=O)c4ccc5c(c4)OCO5)CCCCN3[C@H]2CO)cc1,3.47% (inactive),-9%,2.17%
O=C(NC1CCN(C(=S)Nc2ccc(Cl)cc2)CC1)C1CCCCC1,6.47% (inactive),11.2%,0.251%
O=C1/C(=C/c2ccc(F)cc2)SC(=S)N1CCCC(=O)N1CCCCC1CCO (stereo not drawn),-19.1% (inactive),-28.5%,-4.34%

SMILES,GFP signal change (wild-type ribosome),OD600 change,RFP signal change
Cc1ccc(OCCCn2c(=O)oc3ccccc32)cc1,-33.5% (active),-20.9%,-1.83%
O=C(CN1CCCCC1)NC(=O)Nc1ccccc1F,20.5% (inactive),19.5%,2.38%
COc1cccc(S(=O)(=O)N2[C@@H]3CNC[C@H]2C3c2ccc(-c3ccccc3OC)cc2)c1 (stereo partly drawn),-57.9% (inactive) and 6.81% (inactive),-76.9% and 4.62%,-12.3% and 0.158%
CC1CCCCC12NC(=O)N(CC(=O)OCC(=O)NCc1ccc(F)cc1)C2=O (stereo not drawn),-2.84% (inactive),-0.669%,-1.07%
COc1cccc(C(NC(C)=O)c2nc(-c3cnc4ccccc4c3)cs2)c1 (stereo not drawn),1.07% (inactive),7.87%,-4.72%
CNC[C@@H]1Oc2ccc(N(C)C)cc2CC(=O)N(C)C[C@@H]1C,-0.679% (inactive),1.44%,-1.38%
COc1cccc(CN(C)C[C@H]2OCc3ccccc3-c3c(n(C)c4ccccc34)C(=O)N([C@@H](C)CO)C[C@@H]2C)c1,-21.2% (inactive),-41.4%,18.9%
Cc1ccc(NNC(=O)c2c(F)cccc2Cl)cc1Cl,-32.7% (active),-2.5%,-1.17%
COc1ccc(OC)c(/C(C)=N\NC(=O)c2cc3cc(Cl)ccc3n2C)c1,-24% (active),-9.4%,-0.802%
COc1ccc(-n2cnnc2SCC(=O)Nc2cccc(S(N)(=O)=O)c2)cc1,5.58% (inactive),7.26%,-1.5%
Cc1ccccc1-n1nc(SCC(=O)O)sc1=S,-0.028% (inactive),2.15%,5.05%
COc1cccc(C(=O)N2C[C@@H]3[C@H](c4ccccc42)[C@H](CO)N3Cc2ccccc2F)c1,-8.84% (inactive),-21.6%,1.94%
CN1CCCCN2[C@H](CO)[C@H](c3ccc(-c4ccc(F)cc4)cc3)[C@@H]2C1,3.95% (inactive),2.06%,-2.51%
O=C(Cc1ccc(Cl)cc1)c1ccccc1,3.35% (inactive),2.91%,-5.05%
C[C@H](CO)N1C[C@H](C)[C@H](CN(C)Cc2ccccc2)OCCCC[C@H](C)Oc2ccc(NC(=O)CCC(F)(F)F)cc2C1=O,-1.2% (inactive),-5.79%,-1.47%
CC[C@]1(C(=O)OC)[C@H]2C(=O)N(Cc3ccccc3)C(=O)[C@H]2[C@H]2CN=C(SCc3ccccc3)N21,-30.1% (inactive),-42.8%,-8.47%
Cc1nc2ccccc2nc1N/N=C/c1ccc(O)cc1O,-17.1% (active),-1%,6.07%
CCN1CCN(c2nc(Nc3cccc(F)c3)nc(N)c2[N+](=O)[O-])CC1,1.28% (inactive),-14.8%,-3.28%
C[C@@H]1CCCCO[C@H](CN(C)Cc2ccc(C(=O)Nc3ccccc3N)cc2)[C@H](C)CN([C@H](C)CO)C(=O)c2cc(N(C)C)ccc2O1,4.58% (inactive),1.72%,2.24%
O=C(CC1CC1)N1[C@@H](CO)[C@@H](c2ccccc2)C12CN(S(=O)(=O)c1ccccc1)C2,-0.794% (inactive),0.08%,4.17%
CO[C@H]1CC[C@@H]2CCOc3c(C#N)cccc3C(=O)N(C)C[C@H](C)C(=O)N(C)C[C@H]1O2,3.92% (inactive),-1.31%,-1.65%

SMILES,GFP signal change (wild-type ribosome),OD600 change,RFP signal change
Cc1cccc(NS(=O)(=O)c2ccc(-c3cnc(C4CC4)o3)cc2)c1,-8.12% (inactive),-53.1%,16.8%
CO[C@@H]1CN(C)C(=O)c2ccc(NC(=O)NC(C)C)cc2OC[C@@H](C)N(C)C[C@H]1C,2.58% (inactive),9.18%,2.18%
CCn1c2ccccc2c2cc(NC(=O)COC(=O)c3cc(S(=O)(=O)N4CCCCC4)ccc3Cl)ccc21,10.5% (inactive),8.82%,4.22%
CCOc1cc(/C=C2\SC(N3CCCCC3)=NC2=O)ccc1O,-19.3% (inactive),-20.3%,8.23%
O=C(Nc1ccc(Cl)cc1)C1c2cccc[n+]2CC(=O)N1Cc1ccc2c(c1)OCO2 (stereo not drawn),4.36% (inactive),0.665%,-2.94%
CC[C@]1(C(=O)OC)[C@H]2C(=O)N(Cc3ccccc3)C(=O)[C@H]2[C@H]2CN=C(SCc3ccc(C#N)cc3)N21,-22.2% (active),-6.29%,8.89%
COc1ccc(S(=O)(=O)Nc2ccc3c(c2)CC(=O)N([C@H](C)CO)C[C@H](C)[C@H](CN(C)Cc2ccc(C(F)(F)F)cc2)O3)cc1,-1.22% (inactive),-12.1%,0.965%
COC(=O)c1c(C(=O)OC)c2n(c1C)CCS2,-22.3% (active),-9.31%,-5.79%
CCc1ccccc1NC(=O)CN(C)C(=O)c1cc(C2CC2)nn1-c1ccccc1,-2.02% (inactive),-16.5%,3.78%
O=C(COC(=O)CCCSc1nc2ccccc2[nH]1)Nc1ccc(Oc2ccccc2)cc1,-34.8% (inactive),-55%,0.945%
CCc1ccc(C2=CC(=O)CC(C)(C)C2=O)cc1,9.3% (inactive),6.63%,1.11%
CC(NC(=O)Nc1cccc([N+](=O)[O-])c1)c1ccc2c(c1)OCO2 (stereo not drawn),-34.5% (active),-26.4%,-5.09%
CC1CCCC(NC(=O)COC(=O)[C@@H]2CC(O)CN2S(=O)(=O)c2ccc3c(c2)OCCO3)C1C (stereo partly drawn),-31.5% (active),-14.6%,-2.13%
Cc1noc(C)c1NC(=O)Nc1ccc2c(c1)C(=O)N([C@@H](C)CO)C[C@H](C)[C@H](CN(C)CC1CCCCC1)O2,2.74% (inactive),1.93%,-1.48%
CNC[C@H]1OCCCC[C@@H](C)Oc2ccc(NS(=O)(=O)c3ccc(F)cc3)cc2C(=O)N([C@H](C)CO)C[C@H]1C,2.84% (inactive),7.37%,-0.102%
Cc1ccc(S(=O)(=O)N(C)C[C@@H]2Oc3ccc(NS(=O)(=O)c4cn(C)cn4)cc3C(=O)N([C@@H](C)CO)C[C@H]2C)cc1,0.239% (inactive),-1.14%,0.319%
CN(c1ccccc1)S(=O)(=O)c1ccc(C(=O)NCCc2ccccc2)cc1,-12.7% (inactive),-28.7%,-1.12%
O=C(C[n+]1cc(-c2ccc(Cl)c(Cl)c2)n2c1CCC2)c1cccs1,-50.7% (active),-21.5%,-14.4%
CS(=O)(=O)N(CC(=O)N/N=C/c1ccccn1)c1ccc(Oc2ccccc2)cc1,-25.9% (active),-12.1%,-0.663%
